The structures appear in SMILES notation. Compounds without any hit were thinned out: in the full panel of roughly 83,000, 20% have a hit.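 Single-dose data. Exposure time 48 hours. Values below 10 considered active.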 Unmarked numbers belong to inactive results. The source made the active and inactive calls.

Experimental findings from PubChem BioAssay (NCI) are described below.

Assay in all cases: NCI-60 one-dose screen, 48 h (100 = growth as untreated, 0 = no growth, -100 = all killed)
What all share (details): 10 µM

Test [1] has as its system RPMI-8226 leukemia.
Test [2] concerns OVCAR-8 ovarian.
The test system of test [3] is OVCAR-5 ovarian.
Test [4] relates to IGROV1 ovarian.
Test [5] concerns OVCAR-3 ovarian.
Test [6] deals with HS 578T breast.
For test [7], the system named is NCI/ADR-RES ovarian.
Test [8] relates to T-47D breast.
Test [9] deals with OVCAR-4 ovarian.
Test [10] concerns SK-OV-3 ovarian.

Turning to `CCOC(=O)C1CCc2c(ccc3ccccc23)N1CCC#N` (stereo unspecified), the growth in [1] is 104%; in test [2] it was 107%; in [3] it was 107%; in [4], 93.5%; in test [5], 115%; in test [6], 99.9%. In addition, the growth in test [7] is 82%; in [8] it was 97.5%.
For the compound `Clc1ccccc1N=Cc1ccc2c(c1)OCO2`, the growth in test [1] was 96.2%; in test [2], 103%; in test [9], 104%; in [10], 108%; in test [4] it was 111%; in [5] it was 116%. Further, the growth in test [6] is 117%; in test [7], 106%.
`COC(=O)C1=NNC(=S)N(c2cc(C)[nH]n2)C(=O)C1`: the growth was 98.5% in test [1]; 101% in [2]; 104% in test [9]; 97.9% in test [10]; 99.9% in test [4]; 108% in test [5]. The growth in [6] was 105%; in test [7] it was 99%; in test [8] it was 90.2%.
As for `Clc1cc2c(c(CSc3nc4ccccc4n4cccc34)c1)OCOC2`, the growth was 49% in [1]; 59.3% in test [2]; 87.2% in test [3]; 74.9% in test [10]; 72.2% in test [5]; 91.8% in test [6]. The growth in [7] was 89.5%; in test [8] it was 2.37% (active).
With `O=C1ON=[N+](c2ccc(Cc3ccc([N+]4=NOC(=O)C4CN4CCOCC4)cc3)cc2)C1CN1CCOCC1` (stereo unspecified), the growth was 60.5% in test [1]; 80.9% in test [2]; 53.9% in [9]; 88% in [10]; 62.3% in [4]; 89.1% in test [5]. For the same compound, the growth is 64% in test [6], 63.4% in test [7] and 56.1% in test [8].
For the compound `Cc1cc(Cl)nc(N(CCCNc2ccnc3cc(Cl)ccc23)Cc2cccs2)n1`, the growth in test [1] was -48.5% (active); in test [2], 7.5% (active); in test [9] it was 11%; in [10], 46.3%; in [4], 6.77% (active); in test [5], 25.9%. Moreover, the growth in test [6] was 48.6%; in test [7], 0.179% (active); in test [8] it was -2.57% (active).
With `NC(=O)SCC(=O)Nc1ccc(S(N)(=O)=O)cc1`, the growth in [1] was 108%; in [2] it was 104%; in test [9], 106%; in test [10], 108%; in test [4], 112%; in test [5], 107%. Further, the growth in [6] is 99.6%; in test [7] it was 105%; in [8] it was 98.2%.
Regarding `COc1ccc(OC)c2c1C(=O)CC2C` (stereo unspecified), the growth in test [1] was 106%; in test [2], 105%; in test [3] it was 112%; in test [4], 100%; in [5] it was 101%; in test [6], 98.2%. Further, the growth in test [7] was 108%; in [8], 98.8%.
`COc1ccc(-c2nn(-c3cccc(NC(=O)Nc4cccc(C(F)(F)F)c4)c3)cc2-c2ccncc2)cc1Cl`: the growth in [1] is -11% (active); in test [2] it was -4.63% (active); in [9], 18.1%; in [10] it was 20.4%; in test [4], 14.5%; in test [5], 3.89% (active). The growth was 32.5% in test [6], 0.659% (active) in [7] and -6.95% (active) in test [8].
Consider `O=C1/C(=C\c2ccccc2)CN(C(=O)c2ccccc2)C/C1=C\c1ccccc1`, for which the growth in test [1] was -27% (active); in test [2] it was 14.3%; in test [9] it was 36.5%; in [10] it was 50.1%; in test [4] it was 26.6%; in test [5] it was -12.2% (active). The growth in test [6] was -14.8% (active); in test [7] it was 21.9%; in [8] it was 48.7%.
Take `CCCCCCCNc1nc(C=O)ncc1-c1ccc(C(F)(F)F)cc1`: the growth in [1] was 84%; in test [2], 102%; in test [9], 110%; in [10] it was 96.5%; in test [4], 89.8%; in [5] it was 97.6%. In addition, the growth in test [6] was 107%; in [7], 90.1%; in [8], 81.6%.
Consider `CCOC(=O)C1(CC(C)C)CCOC1=O` (stereo unspecified), for which the growth was 95.6% in [1]; 93.8% in [2]; 95.5% in [9]; 101% in [10]; 119% in [4]; 104% in test [5]. The results for the growth in test [6], in [7] and in test [8] were 110%, 98.8% and 99%, respectively.
`COc1ccc(-c2nc3sccn3c2-c2nc3c([nH]2)C(=O)c2ccccc2C3=O)cc1`: the growth in test [1] is 74.7%; in [2], 96.2%; in test [9] it was 84.1%; in [10], 109%; in test [4] it was 105%; in test [5], 114%. Moreover, the growth was 90.6% in [6], 86.5% in test [7] and 72% in test [8].
Consider `CN(C)CCNC(=O)c1cccn2c(=O)c3cc4ccccc4cc3nc12`, for which the growth in [1] was -29.2% (active); in [2], -9.49% (active); in test [9] it was -3.24% (active); in test [10] it was 19.5%; in test [4], 19.3%; in test [5], -15.3% (active). The growth in test [6] was -14.5% (active); in test [7] it was 5.94% (active); in [8], 5.57% (active).
Take `Cc1cc(C)c2c(n1)sc1c(Nc3ccc(Cl)cc3)ncnc12`: the growth in [1] is 23.7%; in [2], 4.06% (active); in [9], 84.4%; in [10], 35.2%; in test [4], 70.8%; in test [5] it was 33.3%. In addition, the growth in test [6] is 76.5%; in [7] it was 15.1%; in test [8] it was 23.4%.
